Potency data for 53 compounds are collected here from PubChem BioAssay AID504467 (National Center for Advancing Translational Sciences (NCATS), 2011).

Out of some 330,000 compounds screened, about 7,700 (2.3%) were called active. Where a call stands in place of a potency, no number is given. Inconclusive results (about 26%) are left out. Calls follow the shape of the dose curve; as a rule, active = well fitted inhibition curve with a large enough effect; inconclusive = small, poorly fitted or top-dose-only effect, or effect the other way; inactive = flat fitted curve, though single readings scatter. The sample as a whole holds a higher share of actives than the screen did.
Potency is read from the fitted curve at half-maximal effect.

The nature of this assay: qHTS screen for small molecules that inhibit ELG1-dependent DNA repair in human embryonic kidney (HEK293T) cells expressing luciferase-tagged ELG1. Also: nearly all actives have a fitted effect of over 55% in size. The conditions noted are these: HEK293T ELG1-luciferase reporter, luminescence, 16 h, DNA damage induced by 5-fluorouridine; series mostly up to 46.1 µM. In short, it runs like this: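 Reporter activity after DNA damage by 5-fluorouridine is monitored. Compound-treated cells incubate 16 hr at 37 °C, then ONE-Glo is added for 30 min before luminescence reading.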
Background: qHTS replaces the single test concentration by a dilution series.
In the case of `COCCNc1nc(N)c([N+](=O)[O-])c(N2CCCCCC2)n1`, the Potency result was “inactive”.

For `COc1ccc(C)cc1N(C(=O)Cn1nnc(-c2ccc(C)o2)n1)C(C(=O)NC1CCCC1)c1ccncc1` (stereo not drawn), the Potency result is “inactive”.

For the compound `Cc1cccc(N(Cc2ccccc2)C(=O)c2ccccc2F)c1`, the Potency result is “inactive”.

`CC(=O)NCCC(=O)Nc1cc(S(=O)(=O)N2CCCCC2)ccc1Oc1cccc(C)c1`: the Potency entry is “inactive”.

As for `COc1cc2ccccc2cc1C(=O)N(CCN(C)C)c1nc2c(F)cccc2s1`, the Potency entry is “inactive”.

`CCOc1ccc(C(=O)Nc2ccc(S(=O)(=O)NCC3CCCO3)cc2)cc1OCC` (stereo not drawn): the Potency entry was “inactive”.

As to `CN(C)S(=O)(=O)c1cc(NC(=O)CN2C(=O)NC3(CCCc4ccccc43)C2=O)ccc1Cl` (stereo not drawn), the Potency is 25.9 µM (active).

As for `CCN(CC)c1ccc(NC(=O)CN2CCN(c3ccccn3)CC2)cc1`, the Potency result is “inactive”.

As to `CN(c1ccccc1)S(=O)(=O)c1ccc(Cl)c(C(=O)OCC(=O)NCc2ccco2)c1`, the Potency result was “inactive”.

As to `Cc1cc2occ(CC(=O)NNC(=O)c3ccccc3F)c2cc1C`, the Potency entry was “inactive”.

For `CCOCCn1[nH]c2ccccc2c1=O`, the Potency entry was “inactive”.

For the compound `CN(C)CCCN(C(=O)c1ccc(S(=O)(=O)N2CCCc3ccccc32)cc1)c1nc2ccc(F)cc2s1`, the Potency result is “inactive”.

In the case of `COC(=O)C1=C(C)NC2=C(C(=O)c3ccccc32)C1c1ccc(-c2ccc(C(=O)O)cc2)o1` (stereo not drawn), the Potency was 20.6 µM (active).

For the compound `c1ccc2c(CSCc3nc4ccccc4[nH]3)cccc2c1`, the Potency result is “inactive”.

`Cc1ccc(C(=O)Nc2nnc(C3=COCCO3)o2)cc1C`: the Potency result was “inactive”.

As for `CC1CC(C)CN(CCOc2cccc3ccccc23)C1` (stereo not drawn), the Potency result was “inactive”.

Take `Cc1c(C(=O)N2CCOCC2)[nH]c2ccc(OCc3ccccc3)cc12`: the Potency is 18.4 µM (active).

As for `CC(C)(C)n1ncc2c(=O)n(Cc3c(Cl)cccc3Br)cnc21`, the Potency entry was “inactive”.

Take `COc1ccc(-n2nc(C(=O)NCC(=O)Nc3cccc(C)n3)c3ccccc3c2=O)cc1`: the Potency was 18.4 µM (active).

Regarding `Cc1cc(C)c(S(=O)(=O)NCC(c2ccc3c(c2)OCO3)N2CCOCC2)c(C)c1` (stereo not drawn), the Potency entry is “inactive”.

On to `CC(C(=O)c1ccc(-c2ccccc2)cc1)[n+]1cccc(Br)c1` (stereo not drawn), for which the Potency result was “inactive”.

Consider `O=C(Cc1ccccc1Cl)N1CCN(c2ccccn2)CC1`, for which the Potency entry is “inactive”.

Regarding `NS(=O)(=O)c1cccc(NC(=O)CN2CCCc3ccccc32)c1`, the Potency result is “inactive”.

In the case of `COc1cc([N+](=O)[O-])ccc1NC(=S)N1CCN(c2ccccn2)CC1`, the Potency entry is “inactive”.

As for `CC(Cc1ccccc1)C(=O)N(C)Cc1ccccc1` (stereo not drawn), the Potency entry was “inactive”.

On to `Cc1cc(Nc2ccc(Cl)cc2)nc(N2CCOCC2)n1`, for which the Potency result was “inactive”.

Consider `O=C1NC(Cc2ccc(O)cc2)c2nc3ccc(Cl)cc3c(=O)n2-c2ccccc21` (stereo not drawn), for which the Potency result is “inactive”.

On to `O=C(N[C@H]1C/C=C\C(c2ccc(F)cc2)N(Cc2ccccc2)C(=O)C1)OCC1c2ccccc2-c2ccccc21` (stereo partly drawn), for which the Potency entry was “inactive”.

Consider `COc1ccc(Br)cc1CN(C)C(=O)C1CC(=O)N(C2CCCC2)C1` (stereo not drawn), for which the Potency result was “inactive”.

Regarding `CCCCC(CC)CNCc1cccn1CCN1CCOCC1` (stereo not drawn), the Potency entry was “inactive”.

`CN(C)S(=O)(=O)c1ccc(N2CCCC2)c(C(=O)Nc2ccc(Br)cc2F)c1`: the Potency result is “inactive”.

For `CC(=O)NCc1ccc(-c2csc(NC(=O)CCCc3nc4ccccc4c(=O)[nH]3)n2)cc1`, the Potency result is “inactive”.

Turning to `COc1ccc(CC(=O)NC2CCSc3ccccc32)cc1OC` (stereo not drawn), the Potency entry is “inactive”.

In the case of `CCOc1ccc(-n2c(O)c(/C=N/Nc3nnc(C)c(=O)[nH]3)c3ccccc3c2=O)cc1`, the Potency entry was “inactive”.

For `CCOC(=O)c1cccc(NC(=O)CCc2c(C)nc3ncnn3c2C)c1`, the Potency entry was “inactive”.

On to `CN(CC(=O)Nc1ccc(F)cc1)CC(=O)N1CCCCC1`, for which the Potency entry was “inactive”.

For the compound `CCN(C(=O)COC(=O)CCOc1cccc(C)c1)c1c(N)n(Cc2ccccc2)c(=O)[nH]c1=O`, the Potency result is “inactive”.

For the compound `Cc1ccnc(N2CCN(C(=O)CSc3nc4ccccc4nc3N3CCCCC3)CC2)c1`, the Potency is 12.6 µM (active).

`Cc1c(O)c(C)c2c(c1O)C(=O)C[C@@H](c1ccccc1)O2`: the Potency result is “inactive”.

For `O=C(c1ccccc1)c1ccc(OCC(O)CN2CCCC2)cc1` (stereo not drawn), the Potency entry was “inactive”.

Regarding `CCOc1ccc(N(CC(=O)Nc2cccc(OC)c2)S(C)(=O)=O)cc1`, the Potency entry was “inactive”.

For the compound `COC(=O)C1CCN(C(=O)NC2CC(=O)N(c3ccc4c(c3)OCCO4)C2)CC1` (stereo not drawn), the Potency entry is “inactive”.

Regarding `CC(=O)N1CCCc2cc(S(=O)(=O)N3CCCC(C(=O)N4CCN(c5cccc(Cl)c5)CC4)C3)ccc21` (stereo not drawn), the Potency was 20.6 µM (active).

With `CCc1ccc(CN(C)C(=O)C2CCC(=O)N(Cc3cccc(OC)c3)C2)nc1` (stereo not drawn), the Potency entry is “inactive”.

Turning to `COc1ccc(NC(=O)c2sc3nc(C)nc(N4CCN(c5ccccn5)CC4)c3c2C)c(OC)c1`, the Potency was 2.31 µM (active).

Regarding `COc1ccc(C(=O)OCC(=O)c2ccc(C)c(S(=O)(=O)N3CCOCC3)c2)cc1OC`, the Potency is 10.3 µM (active).

Regarding `O=C(NCC(F)(F)F)Nc1nnc(C(F)(F)F)s1`, the Potency was 18.4 µM (active).

Regarding `O=C(NCC(c1cccs1)N1CCOCC1)c1cc(Cl)ccc1[N+](=O)[O-]` (stereo not drawn), the Potency result was “inactive”.

Consider `COc1cc(NC(=O)c2cc([N+](=O)[O-])ccc2Br)ccc1NC(=O)c1ccco1`, for which the Potency result is “inactive”.

For the compound `CCc1ccc(S(=O)(=O)N/N=C\c2ccc([N+](=O)[O-])o2)cc1`, the Potency entry was “inactive”.

On to `Cc1cc(C(=O)OCC(=O)N2c3ccccc3NC(=O)C2(C)C)c(C)n1-c1ccccc1`, for which the Potency is 29.1 µM (active).

With `Cc1cccc(OCC(=O)Nc2ccc(NC(=O)c3ccco3)c(C)c2)c1`, the Potency result was “inactive”.

On to `Cc1ccc(Nc2nnc(SC(C)C(=O)NC3CC3)s2)cc1` (stereo not drawn), for which the Potency entry was “inactive”.
